The record followed here is PubChem BioAssay AID2685 (National Center for Advancing Translational Sciences (NCATS), 2010).

Molecules are shown by their SMILES. About 2,100 (0.66%) of roughly 320,000 compounds were called active. Roughly 53% stayed inconclusive and do not appear here. Calls come from the whole dose curve; as a rule, active = well fitted inhibition curve with a large enough effect in the signal ratio, with a control signal flat (not every such curve was filed as active); inconclusive = small, poorly fitted or top-dose-only effect, or effect the other way, or a change in a side signal; inactive = flat fitted curve, though single readings scatter; the % refers to the signal ratio. Shown is part of a subset that was picked to be rich in actives.
Potency is the fitted concentration of half-maximal effect.

A short description of the experiment: qHTS Assay for Lipid Storage Modulators in Drosophila S3 Cells.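 For cell number change: cells counted by Cell Tracker Red CMTPX staining in the red channel.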 For lipid storage change, negative = inhibition: % is set by controls: 0 for no effect and ±100 for the full control effect. The note with it: BODIPY lipid droplet fluorescence, 18-24 h, cells fed with added oleic acid; cell number change: measured here: cell count max response; series mostly up to 46.1 µM; lipid storage change, negative = inhibition: at the top concentration. The method in brief:
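Laser-scanning cytometry quantifies lipid droplet accumulation (500–530 nm total intensity; droplet/cell object ratio) in oleic acid-fed (400 uM added) Drosophila S3 cells treated with a concentration series. 20 uM Triacsin C defined 100% inhibition.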
A general note: Quantitative high-throughput screening tests each substance at several concentrations.
As to `Cc1nnsc1C(=O)N1CCN(c2ccc(F)cc2)CC1`, the “lipid storage change, negative = inhibition” value was -2.21% (inactive) and the cell number change was 6.97%.

As to `CCc1noc(C)c1C(=O)OCC(=O)c1ccccc1OC`, the “lipid storage change, negative = inhibition” value was -18.6% (inactive) and the cell number change is -12.4%.

Turning to `Cc1ccc2occ(/C=N/NC(=O)c3ccccc3O)c(=O)c2c1`, the “lipid storage change, negative = inhibition” value was -9.35% (inactive) and the cell number change is 1.16%.

`Cc1cccc(NC(=O)c2cccc(N3C(=O)C4C5C=CC(C6CC56)C4C3=O)c2)c1` (stereo not drawn): the Potency is 1.3 µM (active) and the cell number change was -23.8%. `COc1cccc(CN2CCN(C3CCN(c4ccccc4C)CC3)CC2CCO)c1` (stereo not drawn): the call was inactive and the cell number change stood at -24%. As to `Cc1csc(NC(=O)CSC2=NS(=O)(=O)c3cc(F)ccc3N2)n1`, the lipid storage change, negative = inhibition was 27.8% [at 0.0737 µM] (inactive). `Cc1cc(C(=O)NCCCN2CCN(c3cc(Cl)ccc3C)CC2)n(-c2ccccc2)n1`: the cell number change was 12.1% and the lipid storage change, negative = inhibition was -3.15% [at 9.22 µM] (inactive).

As to `CC(C)c1nnc(NC(=O)c2nc(S(=O)(=O)Cc3ccccc3F)ncc2Cl)s1`, the Potency is 1.64 µM (active) and the cell number change is -17.7%. Take `C=CCN1C(=O)C2(OCCCO2)c2cc(Cl)ccc21`: the Potency is 4.11 µM (active) and the cell number change is 7.73%. `CCOC(=O)c1c(-c2ccccc2)csc1NC(=O)/C(C#N)=C/c1ccc(OC)c(OC)c1`: the “lipid storage change, negative = inhibition” value is 15.7% (inactive) and the cell number change was found to be -0.159%. For `CS(=O)(=O)Oc1ccc(/C=C2\C(=N)N3N=C(CC(=O)N4CCOCC4)SC3=NC2=O)cc1Cl`, the molecule was classed as inactive and the cell number change was found to be 6.05%. Regarding `Cc1ccnc2c1ccc1c(C)ccnc12`, the “lipid storage change, negative = inhibition” value is -13.5% (inactive) and the cell number change is -0.829%. In the case of `Cc1sc(-n2cccc2)c(C(=O)O)c1C`, the Potency was 1.84 µM (active) and the cell number change was -19.7%. For the molecule `Cc1cc(C)nc(N2CCCC(C(=O)NC3CC3)C2)n1` (stereo not drawn), the outcome was inactive and the cell number change is 0.42%. Regarding `O=C(CCN1C(=O)c2ccccc2C1=O)Nc1ccc(F)cc1F`, the “lipid storage change, negative = inhibition” value is 12.5% (inactive) and the cell number change was 5.85%.

Consider `COC(CNC(=O)c1cc(S(=O)(=O)N2CCc3ccccc32)ccc1F)OC`, for which the molecule was classed as inactive. As to `O=C(Nc1ccc(Cl)c(S(=O)(=O)N2CCOCC2)c1)c1ccc2c(c1)OCCO2`, the “lipid storage change, negative = inhibition” value is -7.25% (inactive) and the cell number change worked out at 19.2%. Turning to `Cc1cc(C)n2nc(C(=O)OCC(=O)Nc3ccc(F)cc3F)nc2n1`, the “lipid storage change, negative = inhibition” value was 6.42% (inactive) and the cell number change was 11.7%. Turning to `COc1cc(C(C[N+](=O)[O-])c2c(C)cc3ccccn23)ccc1O` (stereo not drawn), the Potency was 0.651 µM (active) and the cell number change is 15.3%. As to `C=CCN(C(=O)c1csnn1)C(C(=O)NC1CCCCC1)c1ccc(F)cc1` (stereo not drawn), the call was inactive and the cell number change turned out to be 11.7%. `O=C(O)C1CCCCC1C(=O)NCCc1cccc(Cl)c1` (stereo not drawn): the molecule was classed as inactive and the cell number change is -1.17%. Take `CS(=O)(=O)c1ccc2sc(NC(=O)c3cc4ccccc4o3)nc2c1`: the “lipid storage change, negative = inhibition” value is -10.4% (inactive) and the cell number change was found to be -15.1%. For the molecule `COC(=O)/C=C/C(=O)Nc1cccnc1`, the “lipid storage change, negative = inhibition” value was 6.84% (inactive) and the cell number change came out at -5.59%. Regarding `COC(=O)C(C)N(c1ccc(C)cc1)S(=O)(=O)c1c(C)[nH]c(=O)[nH]c1=O` (stereo not drawn), the Potency was 25.9 µM (active) and the cell number change is 6.83%. For the molecule `CCOc1ccc(CC(C(N)=O)C(N)=O)cc1CN(C)C`, the “lipid storage change, negative = inhibition” value is 8.24% (inactive) and the cell number change came out at -1.24%.

As for `CCOC(=O)COc1ccc(Br)cc1/C=C\c1[nH]c(=O)[nH]c(=O)c1[N+](=O)[O-]`, the Potency was 20.6 µM (active) and the cell number change was -21.8%. Turning to `Cc1ccsc1CNC12CC3CC(CC(C3)C1)C2`, the “lipid storage change, negative = inhibition” value is 9.59% (inactive) and the cell number change was 10.4%. Take `CCOc1nc(SC(C(C)=O)C(=O)Nc2ccccc2)nc(N(C)C)n1` (stereo not drawn): the “lipid storage change, negative = inhibition” value was 3.93% (inactive) and the cell number change amounted to -9.19%. As to `CCC(=O)Nc1cc(=O)[nH]c2ncnn12`, the “lipid storage change, negative = inhibition” value is -8.63% (inactive) and the cell number change was determined as -14.7%. Regarding `Cc1ccc(NC(=S)N2CCC(C(N)=O)(N3CCCCC3)CC2)c(C)c1`, the “lipid storage change, negative = inhibition” value was -4.88% (inactive) and the cell number change was -4.08%. For `Cc1cc(C(=O)CSc2nn3c(=O)c(C(C)(C)C)nnc3s2)c(C)n1C1CC1`, the molecule was classed as inactive.

For the molecule `CC(C)N1CC2=C(OC(N)=C(C#N)C2c2cccnc2)/C(=C/c2cccnc2)C1` (stereo not drawn), the “lipid storage change, negative = inhibition” value was 11.8% (inactive) and the cell number change is -0.305%. Consider `COc1ccc2nc(NC(=O)CCNC(=O)c3ccco3)sc2c1`, for which the Potency was 8.2 µM (active) and the cell number change is 15.7%.

Regarding `Cc1ccc2nc(SCC(=O)Nc3cccc(F)c3)nc(=O)n2c1`, the Potency is 4.11 µM (active) and the cell number change is 1.08%. For the molecule `CCOC(=O)C1[C@H]2C(=O)N(C(C)c3ccc(OC)cc3)C[C@]23C=C[C@H]1O3` (stereo partly drawn), the molecule was classed as inactive and the cell number change amounted to -3.61%. Consider `CCn1c(CSCc2ccc(C)cc2)nnc1SCC(=O)NCc1ccccc1`, for which the Potency was 20.6 µM (active) and the cell number change was -15.2%. Take `COc1ccc(NC(=O)c2cccs2)cc1`: the “lipid storage change, negative = inhibition” value is 0.392% (inactive) and the cell number change was -1.91%. The matching figures for `Cc1cc(C)nc(SCC(N)=O)n1`: 4.3% (inactive) and 14.6%. Turning to `CC(C)(C)c1ccc(OC(=O)Cn2c(C(F)(F)F)nc3ccccc32)cc1`, the Potency is 13 µM (active) and the cell number change was -15.3%.

For the molecule `O=C(Nc1cccc(O)c1)c1ccc(NC(=O)C2CCCO2)cc1` (stereo not drawn), the result was inactive and the cell number change amounted to -1.32%. The matching figures for `O=C(CC1Sc2ccccc2NC1=O)NCc1ccccc1` (stereo not drawn): “inactive” and 0.893%.

In the case of `C1=CC2CC1CC2CN1CCN(Cc2ccccc2)CC1` (stereo not drawn), the molecule was classed as inactive. For the molecule `O=C(NC(=S)NCc1ccco1)c1ccccc1`, the result was inactive and the cell number change came out at 2.74%. Turning to `CCOC(=O)C(NC(=O)N1CCCCC1)(c1ccccc1)C(F)(F)F` (stereo not drawn), the “lipid storage change, negative = inhibition” value is -12.7% (inactive) and the cell number change came to -0.413%. The matching figures for `CCOC(=O)CNC(=O)c1sc(NC(=O)c2ccccc2)nc1C`: 13.4% (inactive) and -2.79%. Turning to `Cc1ccc(NC(=O)CCN2C(=O)c3ccccc3C2=O)c(C)c1`, the “lipid storage change, negative = inhibition” value was -5.21% (inactive) and the cell number change came to 5.45%. The matching figures for `C=CCNC(=S)NNC(=O)c1ccc(OCC)cc1`: -0.066% (inactive) and -9.79%. With `O=C(CC(=O)N/N=C/c1ccccc1)NCc1ccccc1`, the “lipid storage change, negative = inhibition” value was 10.4% (inactive) and the cell number change was 2.89%. The matching figures for `O=S(=O)(Nc1ccc(OC(F)F)cc1)c1ccc(-c2ccon2)s1`: 11.5% (inactive) and -0.692%. Take `Cc1ccc(S(=O)(=O)N2CCC(C(=O)Nc3nnc(C4CCCC4)s3)CC2)cc1`: the “lipid storage change, negative = inhibition” value was 5.91% (inactive) and the cell number change is 5.99%. The matching figures for `CC1Oc2ccccc2C=C1/C=N/NC(=O)[C@@H](C)NC(=O)OC(C)(C)C` (stereo partly drawn): 5.39% (inactive) and 8.38%. In the case of `O=C(Nc1ccc(F)c(F)c1)c1ccc2c(c1)OCO2`, the “lipid storage change, negative = inhibition” value is -1.25% (inactive) and the cell number change is -8.99%. For the molecule `Cn1c(CNC(=O)OC(C)(C)C)nnc1SCc1c(Cl)cccc1Cl`, the “lipid storage change, negative = inhibition” value was 6.49% (inactive) and the cell number change was -2.58%. In the case of `Oc1c(N=Nc2ccc(F)cc2)ccc2ccccc12`, the Potency is 4.11 µM (active) and the cell number change turned out to be -26.4%. Consider `CCOC(=O)N1CCN(S(=O)(=O)N2CCCC(C(=O)NCCc3ccc(OC)c(OC)c3)C2)CC1` (stereo not drawn), for which the “lipid storage change, negative = inhibition” value was -9.88% (inactive) and the cell number change was -20.2%.

With `Cc1nc2scc(C)n2c(=O)c1S(=O)(=O)NCCc1ccc(Cl)cc1`, the molecule was called inactive and the cell number change was -15.9%.

Regarding `CCC(C)N1C(=O)S/C(=C/c2ccc(N3CCOCC3)cc2C)C1=O` (stereo not drawn), the “lipid storage change, negative = inhibition” value is 11.5% (inactive) and the cell number change came to 12.1%.

As to `COc1ccc2oc(C(=O)OC(C)C(=O)N3CCC(C)CC3)c(C)c2c1` (stereo not drawn), the “lipid storage change, negative = inhibition” value is -4.24% (inactive) and the cell number change was determined as -13.1%. Regarding `Cc1ccc(C2(C)NC(=O)N(CC(=O)Nc3ccc4c(c3)CCC4)C2=O)cc1` (stereo not drawn), the “lipid storage change, negative = inhibition” value is 8.92% (inactive) and the cell number change is -12.5%. As for `NC(=O)c1ccc(NC(=O)C#Cc2ccccc2)cc1`, the molecule was classed as inactive.

As for `Cc1ccccc1-c1nc2sc3c(c2c(=O)o1)CCC3`, the “lipid storage change, negative = inhibition” value was 2.37% (inactive) and the cell number change was 4.59%.

For the molecule `CCCn1c(/C=N/Nc2nc3ccccc3[nH]2)nc2ccccc21`, the Potency was 13 µM (active) and the cell number change is -13.7%. Regarding `OC(CN1CCN(Cc2ccccc2)CC1)c1ccc(F)cc1` (stereo not drawn), the “lipid storage change, negative = inhibition” value was 2.63% (inactive) and the cell number change worked out at 22.1%.

Take `CCCNC(=O)C1CCN(S(=O)(=O)c2ccc3nc4c(c(C(=O)O)c3c2)CCCCC4)CC1`: the “lipid storage change, negative = inhibition” value is 18.1% (inactive) and the cell number change is 4.41%.
